G9a inh: inhibitors of human histone lysine methyltransferase G9a; 350,000 tested, 8.8% active; Potency, µM (series often up to 102 µM), most hits filed as inhibitors; Q96KQ7; G9a H3K9 monomethylation, AlphaScreen, 2 h; also: nearly all actives have a fitted effect of over 75% in size
Target sequence (Q96KQ7 913-1193 limits assumed): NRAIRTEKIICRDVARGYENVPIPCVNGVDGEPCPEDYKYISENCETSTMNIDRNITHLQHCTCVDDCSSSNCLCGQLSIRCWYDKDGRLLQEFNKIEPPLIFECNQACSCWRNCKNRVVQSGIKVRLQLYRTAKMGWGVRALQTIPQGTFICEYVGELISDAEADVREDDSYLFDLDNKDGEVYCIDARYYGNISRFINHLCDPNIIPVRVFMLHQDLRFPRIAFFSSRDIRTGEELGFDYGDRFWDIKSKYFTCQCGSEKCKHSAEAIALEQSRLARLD
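Enzyme 20 nM + cpd, 15 min RT; add b-H3K9 pep 500 nM / SAM 20 uM; 2 h RT; anti-H3K9me1 Ab 0.5 ug/mL + SA donor / anti-rabbit acceptor beads 20 ug/mL each, 10 min; AlphaScreen read.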
PLK1 PBD block: inhibitors of human PLK1 polo-box domain binding. P53350. Plk1 PBD binding of FITC phosphopeptide, fluorescence polarization. Potency, µM, usual class: inhibitors. 360,000 tested, 2.8% active. AID 720504; also: series mostly up to about 57 µM; nearly all actives have a fitted effect of over 65% in size
HP1b binding inh: HP1-beta chromodomain-methylated histone interaction inhibition; P83916; AlphaScreen HP1-beta / biotin-H3K9me3 peptide binding; Potency, µM (titrated, usually from 114 µM), most hits filed as inhibitors; 390,000 tested, 0.56% active; also: nearly all actives have a fitted effect of over 70% in size
Target sequence (P83916 whole entry, looked up): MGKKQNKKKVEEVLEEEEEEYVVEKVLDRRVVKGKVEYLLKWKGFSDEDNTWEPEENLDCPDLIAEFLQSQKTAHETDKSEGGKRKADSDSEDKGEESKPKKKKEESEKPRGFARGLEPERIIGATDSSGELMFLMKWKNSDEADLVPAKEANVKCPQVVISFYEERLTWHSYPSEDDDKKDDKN
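HP1-beta protein (50 nM final) preincubated 30 min at room temperature with biotinylated H3(1-18)K9me3 peptide (50 nM) in PBS pH 7.4, 0.01% Tween-20, then compound added for 30 min. AlphaScreen streptavidin donor/nickel chelate acceptor beads (10 ug/mL final), 30 min dark, luminescence read.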
BAZ2B block: blocks human BAZ2B; Q9UIF8; AlphaScreen BAZ2B-H3K14Ac peptide displacement; Potency, µM (doses to about 114 µM), most hits filed as inhibitors; 360,000 tested, 4.4% active; AID 504333; also: nearly all actives have a fitted effect of over 60% in size
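BAZ2B 50 nM plus b-H3(5-23)K14Ac 50 nM, PBS pH 7.4/0.01% Tween-20, 30 min RT; compound added (max 110 uM), 30 min RT; streptavidin donor/Ni-chelate acceptor beads 10 ug/mL final, 20 min dark; AlphaScreen read.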
JMJD2A Tudor inh: JMJD2A Tudor domain (human) inhibition | Potency, µM (highest dose often 114 µM), most hits filed as inhibitors | 390,000 tested, 4.4% active | AlphaScreen JMJD2A-Tudor / H3K4me3 peptide binding; also: nearly all actives have a fitted effect of over 50% in size
Sfp PPTase inh: Sfp phosphopantetheinyl transferase inhibition; Biochemical Sfp PPTase activity, qHTS; Potency, µM, usual class: inhibitors; 310,000 tested, 3.5% active; AID 1490;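 also: the enzyme is Sfp with the accession as filed and its product quenches rhodamine fluorescence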
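Reaction rates are the 30-min fluorescence difference (ex 525, em 598 nm) in wells containing 15 nM Sfp, 5 uM rhodamine-CoA and 12.5 uM BHQ-2-YbbR at pH 7.6 with 10 mM MgCl2.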
Of the large screens only hits and unclear results are named; the others gave an inactive call. Compounds with a hit are over-represented: about 12% of the library has one in this group of screens. Calls follow the shape of the dose curve; as a rule, active = well fitted curve in the direction sought with a large enough effect; inconclusive = small, poorly fitted or top-dose-only effect, or another doubt; inactive = no such curve, though single readings can be large; an effect the other way counts as inactive or inconclusive.

COc1ccccc1N1C(=O)c2cccnc2C1=O	BAZ2B block inconclusive
CC1=NN(c2ccccc2)C(=O)/C1=C\C=C1\N(C)c2ccccc2C1(C)C	G9a inh 14.1µM, HP1b binding inh 31.6µM, BAZ2B block 10µM, JMJD2A Tudor inh 56.2µM
CCOc1cccc(C(=O)Nc2cc(C)ccc2NC(=O)c2ccco2)c1	BAZ2B block inconclusive (no result: G9a inh)
CCOC(=O)CN1C(=O)S/C(=C/c2ccc(C)o2)C1=O	G9a inh 31.6µM
COc1ccc2c(c1)OC[C@H]1[C@H]2N2C(=O)[C@H](C)NC(=O)[C@@]2(C)[C@H]1c1ccccc1	none (no result: Sfp PPTase inh)
Cn1cnnc1SCc1ccc(C#N)cc1	none
O=C1CCCC2=C1C1O[C@](CCCCN3C(=O)c4ccccc4C3=O)(Cc3c1ccc1ccccc31)O2	none (no result: G9a inh, PLK1 PBD block, HP1b binding inh, JMJD2A Tudor inh)
CN1CCN(c2ccc(NC(=O)c3ccccc3Br)cc2)CC1	G9a inh inconclusive
CCOc1ccc(C(c2c(O)nc(SC)n(C)c2=O)c2c(O)nc(SC)n(C)c2=O)cc1	G9a inh 11µM, PLK1 PBD block 12µM, Sfp PPTase inh inconclusive
O=C(NCc1n[nH]c(=S)n1-c1ccc([N+](=O)[O-])cc1)c1ccc(S(=O)(=O)N2CCOCC2)cc1	G9a inh 7.1µM, JMJD2A Tudor inh 56µM
CC(NCc1ccc(S(N)(=O)=O)cc1)C(=O)N1CCc2ccccc21 (stereo not given)	none
CCOc1ccccc1NC(=O)c1c(NC(=O)Cc2ccc(OC)cc2)sc2c1CCC2	none (no result: PLK1 PBD block, Sfp PPTase inh)
CC(=O)N1CCN(c2ccc(NC(=O)c3cccc(C)c3)cc2)CC1	none (no result: G9a inh)
CCOC(=O)C1CCN(C(=O)Nc2ccc3nc(-c4ccco4)c(-c4ccco4)nc3c2)CC1	G9a inh 1.58µM, PLK1 PBD block 11.9µM, HP1b binding inh 39.8µM, BAZ2B block 11.2µM, JMJD2A Tudor inh 79.4µM, Sfp PPTase inh 14.1µM
CCCCn1c(SCc2cc(=O)n3ccsc3n2)nc2cc(C(=O)OC)ccc2c1=O	G9a inh inconclusive (no result: PLK1 PBD block, HP1b binding inh, BAZ2B block, JMJD2A Tudor inh)
Cc1ccc(Cl)cc1N1CCN(CCCNC(=O)c2ccc3nc(N4CCCCC4)sc3c2)CC1	JMJD2A Tudor inh inconclusive (no result: PLK1 PBD block, Sfp PPTase inh)
Cc1cc(N2CCOCC2)nc2ccc(NC(=S)NC(C)C)cc12	G9a inh 71µM
CCC1CCCCN1CCCNC(=O)c1ccc2c(c1)N(Cc1cccc(C)c1)C(=O)c1ccccc1S2(=O)=O (stereo not given)	none (no result: PLK1 PBD block, Sfp PPTase inh)
CN(C)CCCN(C(=O)c1ccc(C(=O)c2ccccc2)cc1)c1nc2ccc(F)cc2s1	G9a inh inconclusive, BAZ2B block inconclusive
NNc1ccc(Cl)nn1	HP1b binding inh 79.4µM, BAZ2B block 20µM, JMJD2A Tudor inh 8.91µM, Sfp PPTase inh 44.7µM (no result: G9a inh)
O=C(CSc1nc(Nc2ccccc2)nc(N2CCOCC2)n1)NC1CCCCC1	none (no result: G9a inh)
Cc1ccc(NCC(=O)Nc2c(C)n(C)n(-c3ccccc3)c2=O)cc1S(=O)(=O)N(C)C	none
Cc1sc(NC(=S)NC(=O)c2ccco2)c(C#N)c1C	G9a inh 35µM, PLK1 PBD block inconclusive, Sfp PPTase inh 40µM
COc1ccc(CCNC(=O)CCC(=O)Nc2ccc3nc(N4CCN(C)CC4)cc(C)c3c2)cc1OC	JMJD2A Tudor inh 79µM
Cc1cc(/C=C2\NC(=O)N(Cc3ccc(Cl)cc3)C2=O)c(C)n1C	G9a inh 16µM
Cc1cccc(C)c1NC(=O)CN(C)C(=O)c1cccc(-n2cccc2)c1	G9a inh 50µM, HP1b binding inh inconclusive, BAZ2B block 50µM, JMJD2A Tudor inh 8.9µM (no result: Sfp PPTase inh)
Cn1c(SCC#N)nnc1-c1cnccn1	G9a inh 1.4µM
Cc1ccc(NC(=O)COC(=O)COc2ccc(Cl)cc2C)c([N+](=O)[O-])c1	G9a inh 28.2µM, BAZ2B block inconclusive, JMJD2A Tudor inh inconclusive
COc1ccc(NC(=O)C2CCCN(S(C)(=O)=O)C2)c(OC)c1 (stereo not given)	none
CNC(=S)NCc1ccc2[nH]c3c(c2c1)CCCC3	G9a inh 40µM, BAZ2B block 45µM, Sfp PPTase inh inconclusive
CC(C)(C)c1cc(=O)[nH]c(SCc2ccccc2Cl)n1	none
COc1ccc(-n2nnnc2CNC(=O)c2ccc(S(=O)(=O)N3CCOCC3)cc2)cc1	none (no result: Sfp PPTase inh)
